High-throughput results from PubChem BioAssay.
HP1b binding inh: HTS for Inhibitors of HP1-beta Chromodomain Interactions with Methylated Histone Tails. AlphaScreen HP1-beta / biotin-H3K9me3 peptide binding. Potency, µM (doses to about 114 µM), inactives show at the highest dose activity change, negative = inhibition, hits mostly inhibitors. actives 0.56% (n = 390,000). AID 540317, 2011; further: nearly all actives have a fitted effect of over 70% in size
Target sequence (P83916 whole entry, looked up): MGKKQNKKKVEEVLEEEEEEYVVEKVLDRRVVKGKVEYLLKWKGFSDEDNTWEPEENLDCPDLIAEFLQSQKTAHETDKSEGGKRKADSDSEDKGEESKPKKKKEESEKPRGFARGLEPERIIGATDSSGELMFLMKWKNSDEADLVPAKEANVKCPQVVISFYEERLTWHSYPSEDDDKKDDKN
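AlphaScreen: HP1-beta (50 nM) preformed 30 min with biotin-H3(1-18)K9me3 peptide (50 nM) in PBS pH 7.4, 0.01% Tween-20. Compound added for 30 min at RT, then streptavidin donor/nickel chelate acceptor beads (10 ug/mL) for 30 min.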
JMJD2A Tudor: qHTS Assay for Inhibitors of JMJD2A-Tudor Domain; actives 4.4% (n = 390,000); AlphaScreen JMJD2A-Tudor / H3K4me3 peptide binding; Potency, µM (doses to about 114 µM), for inactives: at the top dose activity change, negative = inhibition, hits mostly inhibitors; further: on the % scale 0 is the no-effect control and ±100 the full control effect; nearly all actives have a fitted effect of over 50% in size
G9a inh: qHTS Assay for Inhibitors of Histone Lysine Methyltransferase G9a; Histone-lysine N-methyltransferase EHMT2 (Homo sapiens), Q96KQ7; G9a H3K9 monomethylation, AlphaScreen, 2 h; Potency, µM (doses to about 102 µM), inactives show at the highest dose activity, negative = inhibition, usual class: inhibitors; actives 8.8% (n = 350,000); further: on the % scale 0 is the no-effect control and ±100 the full control effect; nearly all actives have a fitted effect of over 75% in size
Target sequence (Q96KQ7 913-1193 limits assumed): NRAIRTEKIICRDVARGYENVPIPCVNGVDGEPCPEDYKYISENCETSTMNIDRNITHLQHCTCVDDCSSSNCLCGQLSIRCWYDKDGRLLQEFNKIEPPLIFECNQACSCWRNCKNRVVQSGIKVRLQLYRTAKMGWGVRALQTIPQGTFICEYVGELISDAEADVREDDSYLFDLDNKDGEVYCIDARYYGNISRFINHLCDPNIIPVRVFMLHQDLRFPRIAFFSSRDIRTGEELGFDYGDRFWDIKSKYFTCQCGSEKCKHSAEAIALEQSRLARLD
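Quantitative HTS format: methyltransferase activity on a biotin-tagged H3K9 peptide is measured by AlphaScreen, using a rabbit anti-monomethyl-H3K9 antibody with streptavidin donor and anti-IgG acceptor beads. Final levels are 20 nM enzyme, 500 nM peptide, 20 uM SAM; 2 h RT.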
Sfp inh: qHTS Assay for Inhibitors of Bacillus subtilis Sfp phosphopantetheinyl transferase (PPTase). Biochemical Sfp PPTase activity, qHTS. AID 1490, 2009. 4'-phosphopantetheinyl transferase ffp (Bacillus subtilis), Q9F4F7. actives 3.5% (n = 310,000). Potency, µM, inactives show largest response in the series, negative = inhibition, hits mostly inhibitors;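 further: the enzyme is Sfp with the accession as filed and its product quenches rhodamine fluorescence; 0% = enzyme reaction without inhibitor and -100% = no enzyme wells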
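Step 1, compound plus 15 nM Sfp-PPTase, 15 min, room temperature. Step 2, add rhodamine-CoA (5 uM) and BHQ-2-YbbR (12.5 uM). Step 3, read 525/598 nm fluorescence at 0 and 30 min.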
BAZ2B inh: qHTS Assay for Inhibitors of BAZ2B | Bromodomain adjacent to zinc finger domain protein 2B (Homo sapiens), Q9UIF8 | AlphaScreen BAZ2B-H3K14Ac peptide displacement | Potency, µM (series often up to 114 µM), for the others: at the top dose activity change, negative = inhibition, actives largely listed as inhibitors | actives 4.4% (n = 360,000) | AID 504333, 2011; further: on the % scale 0 is the no-effect control and ±100 the full control effect; nearly all actives have a fitted effect of over 60% in size
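Protein-peptide AlphaScreen: BAZ2B 50 nM, b-H3K14Ac 50 nM, 1x PBS pH 7.4 + 0.01% Tween-20. Preincubation 30 min RT; cpd 30 min RT (top 110 uM); beads 20 min RT, light-protected.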
12-LOX inh: Primary qHTS assay for inhibitors of human arachidonate 12S-lipoxygenase (ALOX12): Round 2. Polyunsaturated fatty acid lipoxygenase ALOX12 (Homo sapiens), P18054. purified 12hLO, xylenol orange hydroperoxide absorbance. Potency, µM (doses to about 108 µM), for inactives: at the top dose activity change, negative = inhibition, usual class: inhibitors. actives 1.1% (n = 580,000); further: on the % scale 0 is the no-effect control and ±100 the full control effect
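Hydroperoxide product was detected by ferrous iron/xylenol orange as the 573 to 405 nm absorbance ratio. Arachidonic acid at 40 uM (final) was turned over for 30 min at room temperature by 150 nM human 12hLO, pH 7.0 Hepes buffer, after 15 min compound preincubation.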
Starred values were filed as active, the others as inactive; u = inconclusive; x = no result given; [ ] = remark or other dose. Shown are actives, neighbours in structure and some others; about 8.7% of the full set was active somewhere. The call rests on the fitted dose curve; in most records, active means well fitted curve in the direction sought with a large enough effect; inconclusive means small, poorly fitted or top-dose-only effect, or another doubt; inactive means no such curve, though single readings can be large; an effect the other way counts as inactive or inconclusive. Potency means the concentration at half of the fitted maximal effect.

SMILES	HP1b binding inh	JMJD2A Tudor	G9a inh	Sfp inh	BAZ2B inh	12-LOX inh
CCCc1ccc(C2(C)NC(=O)N(Cc3ncc(-c4ccccc4)o3)C2=O)cc1 (stereo unspecified)	x	x	x	x	x	3.4%
Cc1ccc(C(CNC(=O)c2cc(=O)c3cc(Cl)ccc3o2)N2CCC(C)CC2)o1 (stereo unspecified)	x	x	x	x	x	25.6%
COc1ccc(C(=O)c2nccc3cc(OC)c(OC)cc23)cc1OC	13.5%	-15.0%	-25.0%[2.33 µM]	x	-34.4%	x
O=C(COC(=O)/C=C/c1cccc([N+](=O)[O-])c1)Nc1cccnc1Cl	24.0%	-10.3%	x	x	x	-19.7%
OCCN(CCO)c1ccc2ccccc2c1	11.0%	-27.6%	u	-29.2%	-25.4%	-8.5%
Cc1ccc(C(=O)N/N=C/c2cccc(C)c2)cc1	x	x	x	x	x	7.8%
Cc1ccc(C)c(N2CCN(C(=O)c3ccc(Cn4c(=S)[nH]c5ccc(N6CCOCC6)cc5c4=O)cc3)CC2)c1	31.3%	-11.0%	39.8µM*	3.9%	u	u
OCCCNC(=S)Nc1ccc2nc(-c3ccccn3)c(-c3ccccn3)nc2c1	25.4%	-25.3%	-13.8%	-12.8%	0.4%	-5.2%
Cc1ccc(Nc2nc(=O)c3cc([N+](=O)[O-])ccc3s2)cc1	47.1%	-1.4%	24.7%[59 µM]	1.3%	1.3%	-8.8%
COc1ccc(C)cc1Nc1n[n+](-c2ccccc2)c(-c2cc([N+](=O)[O-])cc(OC)c2O)s1	-1.7%	u	31.6µM*	22.4µM*	u	x
Cc1ccc(C(=O)Nc2ccc3oc(-c4ccncc4)nc3c2)c(Cl)c1	26.9%	6.9%	3.8%[59 µM]	x	-0.8%	22.2%
CCc1cc2c(SC(C)C(=O)NC3CCCC3)ncnc2s1 (stereo unspecified)	36.5%	-2.1%	x	x	x	7.9%
CCC(C)CCCCCCCCCCC(=O)O (stereo unspecified)	57.7%	50.1µM*	x	x	x	10.5%
COc1ccccc1NC(=O)CSc1nnnn1-c1ccccc1F	-8.8%	-9.0%	-7.0%[0.501 µM]	39.8µM*	8.4%	u
Cc1ccc(OCC(=O)Nc2cc(S(=O)(=O)N3CCCCC3)ccc2N2CCN(C)CC2)c(C)c1	-27.5%	u	44.7µM*	x	u	-24.1%
CCC(CC)c1nnc(NC(=O)CS(=O)(=O)c2ccccc2)s1	-37.7%	-4.1%	10µM*	50.1µM*	-0.3%	u
O=C(c1cc2ccccc2o1)N1CCN(Cc2nc3ccccc3s2)CC1	x	x	x	x	x	17.8µM*
O/N=C1/CCc2nonc2/C1=N/O	13.4%	u	0.708µM*	50.1µM*	10µM*	11.9%
Cc1csc(CN(C)C(=O)CN2C[C@@H]3CC[C@H](CC2=O)N3)n1	x	x	x	x	x	33.3%
Cn1cccc1Cc1nnc(SCC(=O)Nc2cccc(F)c2)n1CCc1ccccc1	-11.0%	-32.4%	44.7µM*	-24.7%	50.1µM*	-5.9%
CC(C)(C)n1nnnc1C(c1ccc2ncccc2c1)N1CCC(O)CC1 (stereo unspecified)	31.5%	-14.3%	3.9%[59 µM]	9.1%	-5.8%	-18.9%
O=C(N/N=C/c1ccoc1)c1ccccc1	2.0%	-26.2%	-44.0%	-0.5%	56.2µM*	493.9%
COc1ccc(N2CC(c3noc(-c4ccccc4F)n3)CC2=O)cc1OC (stereo unspecified)	x	x	x	x	x	23.6%
O=C(O)c1ccc(C=NN=C2c3ccccc3-c3ccccc32)cc1	u	u	x	x	x	-0.6%
C#CCOCCOCCOCCNc1nc(N2CCN(C(=O)C(Cc3cc4ccccc4[nH]3)n3cc(C(N)C(C)CC)nn3)CC2)nc(N2CCN(C(=O)C(Cc3cc4ccccc4[nH]3)n3cc(C(N)C(C)CC)nn3)CC2)n1 (stereo unspecified)	u	28.2µM*	-102.6%[59 µM]	17.8µM*	28.2µM*	x
SMILES	HP1b binding inh	JMJD2A Tudor	G9a inh	Sfp inh	BAZ2B inh	12-LOX inh
COc1ccc(CC(=O)NNC(=O)CSc2nc(C)c(C)c(=O)[nH]2)cc1	-1.1%	-4.9%	-26.6%	89.1µM*	3.1%	6.3%
O=S(=O)(O)c1cccc(N=Nc2c(O)ccc3ccccc23)c1	u	u	x	u	11.2µM*	u
CCC(Sc1ccc(C(=O)O)cc1)C(=O)O (stereo unspecified)	32.2%	-11.8%	-0.4%[59 µM]	23.2%	-4.3%	-0.6%
Oc1ccc(N=Nc2ccc3c(c2)OCCO3)c2cccnc12	u	20µM*	-46.7%	-12.8%	u	u
Cc1cc(C)cc(C(=O)N2CCN(c3cc(-c4ccc(Cl)cc4)[nH]n3)CC2)c1	x	x	x	x	x	29.1%
Cc1ccc(C)c(NC(=O)CCN2CCc3ccccc3C2)c1	29.3%	-15.1%	50.1µM*	6.1%	-38.7%	-1.8%
CCc1ccc(CNc2ccc3c(c2)ncn3C(C)(C)C)cc1	u	63.1µM*	50.1µM*	-0.1%	44.7µM*	0.2%
O=C(Nc1ccc2[nH]c(=S)sc2c1)c1ccccc1	-4.8%	-31.6%	5.62µM*	50.1µM*	-36.7%	u
COCCn1nnnc1C(c1ccc2ncccc2c1)N1CCN(c2ccccc2F)CC1 (stereo unspecified)	30.9%	-25.2%	8.91µM*	-0.7%	50.1µM*	u
COc1cc(CN2C(=O)C(=O)c3cc(C)ccc32)ccc1OCCC(C)C	x	x	x	x	x	-28.3%
COc1cc(/C=N/NC(=O)c2cccc(S(=O)(=O)N3CCOCC3)c2)cc(OC)c1O	16.8%	-19.2%	39.8µM*	-8.3%	-13.4%	23.8%
O=C(O)C1(C(=O)O)CCC1	11.4%	-13.7%	x	x	0.1%	-21.3%
CCCCc1ccc(Nc2nc(N3CCOCC3)nc(N3CCOCC3)n2)cc1	38.4%	-13.5%	50.1µM*	-5.4%	-38.8%[57.1 µM]	-22.8%
